Calls of active or inactive are those of the source.
Columns and labels:
[1] = binders of probe aFSTL3 on microarray, primary screen, stem cell growth factor project, biochemical, small-molecule microarray, fluorescence 635/667 (AID 1064); conditions: higher = more signal;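 also: measures binding of the biotinylated anti-FSTL3 antibody to printed compounds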
[2] = binders from COS7 lysate, DM2A8 probe, primary screen, torsin A project, cell lysate, small-molecule microarray, fluorescence 635/667 (AID 1065); conditions: higher = more signal, COS7 lysate expressing mutant human TOR1A
[3] = binders of probe aFGF2 on microarray, primary screen, stem cell growth factor project, biochemical, small-molecule microarray, fluorescence 635/667 (AID 1067); conditions: higher = more signal;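 also: measures binding of biotinylated aFGF2 protein to printed compounds on slides; z-score merges feature fluorescence and signal-to-noise across triplicate slides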
[4] = binders of probe aFGF10 on microarray, primary screen, stem cell growth factor project, biochemical, small-molecule microarray, fluorescence 635/667 (AID 1071); conditions: higher = more signal;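 also: score merges 667 nm spot intensity and signal to noise from triplicate slides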
[5] = target: Neurogenic locus notch homolog protein 2 (Homo sapiens) (UniProt Q04721); experiment: Notch2 binders on small-molecule microarrays, primary screen, biochemical, small-molecule microarray, 635 nm fluorescence, stem cell growth factors (AID 1073); conditions: Notch2 binding, higher = more signal
[6] = target: Pro-neuregulin-1, membrane-bound isoform (Homo sapiens) (UniProt Q02297); experiment: NRG1 binders on small-molecule microarrays, primary screen, psychiatric disease protein project, biochemical, small-molecule microarray, fluorescence 635/667 (AID 1075); conditions: NRG1 binding, 635 nm fluorescence, higher = more signal;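 also: score combines 667 nm spot fluorescence with signal to noise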
[7] = tested on: Neuregulin-1 EGF-like domain; experiment: binders of neuregulin-1 EGF-like domain, primary screen, biochemical, small-molecule microarray, 635 nm fluorescence (AID 1081); conditions: small-molecule microarray binding, higher = more signal;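 also: binding of the protein to compounds printed on small-molecule microarray slides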
[8] = FRG1 promoter luciferase signal modulators, primary screen, FRG1 inhibition for FSHD, cell-based, C2C12 myotubes, firefly/Renilla luciferase, luminescence (AID 1084); conditions: higher = more signal, called active from +8 up or from −8 down
[9] = binders of probe aFST on microarray, primary screen, stem cell growth factor project, biochemical, small-molecule microarray, fluorescence 635/667 (AID 1086); conditions: higher = more signal;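 also: score merges 667 nm fluorescence with signal-to-noise of each printed compound spot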
[10] = binders of probe aHhip on microarray, primary screen, stem cell growth factor project, biochemical, small-molecule microarray, fluorescence 635/667 (AID 1087); conditions: higher = more signal;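 also: score merges spot fluorescence at 667nm with spot signal to noise ratio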

Neurogenic locus notch homolog protein 2 (Homo sapiens), sequence (Q04721 whole entry, looked up, canonical isoform): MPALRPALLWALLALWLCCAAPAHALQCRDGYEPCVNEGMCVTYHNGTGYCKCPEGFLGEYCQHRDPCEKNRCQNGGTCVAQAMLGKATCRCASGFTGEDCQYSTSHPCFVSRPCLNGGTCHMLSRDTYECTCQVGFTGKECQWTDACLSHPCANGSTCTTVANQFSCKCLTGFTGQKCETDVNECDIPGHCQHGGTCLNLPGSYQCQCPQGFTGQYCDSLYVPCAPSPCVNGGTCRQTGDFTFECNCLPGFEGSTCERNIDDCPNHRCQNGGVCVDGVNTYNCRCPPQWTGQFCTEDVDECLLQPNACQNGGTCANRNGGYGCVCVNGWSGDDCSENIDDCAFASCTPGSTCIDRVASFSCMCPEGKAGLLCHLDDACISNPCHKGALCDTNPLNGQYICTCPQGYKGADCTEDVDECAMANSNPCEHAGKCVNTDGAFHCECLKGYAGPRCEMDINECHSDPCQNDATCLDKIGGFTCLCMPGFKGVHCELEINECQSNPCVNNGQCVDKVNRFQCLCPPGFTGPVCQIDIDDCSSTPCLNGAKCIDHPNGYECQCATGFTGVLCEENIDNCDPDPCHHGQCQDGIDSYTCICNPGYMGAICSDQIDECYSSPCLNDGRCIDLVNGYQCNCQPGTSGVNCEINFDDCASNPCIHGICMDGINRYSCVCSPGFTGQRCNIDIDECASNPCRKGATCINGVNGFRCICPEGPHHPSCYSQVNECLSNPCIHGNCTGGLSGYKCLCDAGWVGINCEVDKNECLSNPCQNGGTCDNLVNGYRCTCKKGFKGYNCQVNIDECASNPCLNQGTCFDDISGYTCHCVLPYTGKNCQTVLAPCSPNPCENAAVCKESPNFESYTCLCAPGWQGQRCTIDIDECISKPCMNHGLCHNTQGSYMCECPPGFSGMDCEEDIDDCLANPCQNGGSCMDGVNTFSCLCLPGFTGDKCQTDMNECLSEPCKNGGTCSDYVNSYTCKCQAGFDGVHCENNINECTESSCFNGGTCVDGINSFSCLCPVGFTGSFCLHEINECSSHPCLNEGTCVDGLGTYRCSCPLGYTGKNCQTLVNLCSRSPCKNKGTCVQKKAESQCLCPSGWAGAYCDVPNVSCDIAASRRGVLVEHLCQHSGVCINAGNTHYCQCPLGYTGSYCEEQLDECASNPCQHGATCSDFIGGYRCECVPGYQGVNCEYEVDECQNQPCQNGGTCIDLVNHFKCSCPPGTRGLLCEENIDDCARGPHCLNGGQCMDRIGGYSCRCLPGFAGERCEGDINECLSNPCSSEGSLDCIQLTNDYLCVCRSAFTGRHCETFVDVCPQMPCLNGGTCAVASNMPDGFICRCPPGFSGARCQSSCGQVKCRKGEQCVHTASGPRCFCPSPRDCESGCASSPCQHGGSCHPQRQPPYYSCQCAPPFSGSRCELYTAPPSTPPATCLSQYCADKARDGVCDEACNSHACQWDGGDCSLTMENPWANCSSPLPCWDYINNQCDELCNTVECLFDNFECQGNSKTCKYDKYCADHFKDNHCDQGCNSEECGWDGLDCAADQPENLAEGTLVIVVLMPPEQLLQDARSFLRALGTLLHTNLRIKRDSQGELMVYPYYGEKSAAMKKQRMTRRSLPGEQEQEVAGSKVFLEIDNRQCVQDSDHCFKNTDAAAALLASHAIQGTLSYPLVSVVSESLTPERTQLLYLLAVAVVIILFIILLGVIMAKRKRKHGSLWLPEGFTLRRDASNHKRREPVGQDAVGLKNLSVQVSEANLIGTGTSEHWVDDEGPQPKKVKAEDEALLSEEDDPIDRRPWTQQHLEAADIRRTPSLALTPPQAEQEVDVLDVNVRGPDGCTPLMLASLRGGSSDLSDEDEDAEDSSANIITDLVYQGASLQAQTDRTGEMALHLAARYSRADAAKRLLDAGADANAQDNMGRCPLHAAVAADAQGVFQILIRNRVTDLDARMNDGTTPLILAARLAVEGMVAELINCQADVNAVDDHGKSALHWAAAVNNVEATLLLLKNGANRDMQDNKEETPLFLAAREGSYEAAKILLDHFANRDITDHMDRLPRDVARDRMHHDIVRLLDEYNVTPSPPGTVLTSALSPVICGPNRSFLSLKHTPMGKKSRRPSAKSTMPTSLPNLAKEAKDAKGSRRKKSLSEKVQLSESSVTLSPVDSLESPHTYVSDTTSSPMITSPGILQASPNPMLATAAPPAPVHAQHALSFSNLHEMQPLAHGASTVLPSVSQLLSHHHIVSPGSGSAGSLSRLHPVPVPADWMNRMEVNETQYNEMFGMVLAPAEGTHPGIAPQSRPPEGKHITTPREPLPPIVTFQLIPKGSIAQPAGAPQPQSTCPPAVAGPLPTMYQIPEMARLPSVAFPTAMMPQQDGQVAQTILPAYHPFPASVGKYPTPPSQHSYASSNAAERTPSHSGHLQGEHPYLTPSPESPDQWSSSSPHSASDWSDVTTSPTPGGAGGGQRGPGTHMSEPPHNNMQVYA
Pro-neuregulin-1, membrane-bound isoform (Homo sapiens), sequence (Q02297 whole entry, looked up, the tested form may be a part, canonical isoform): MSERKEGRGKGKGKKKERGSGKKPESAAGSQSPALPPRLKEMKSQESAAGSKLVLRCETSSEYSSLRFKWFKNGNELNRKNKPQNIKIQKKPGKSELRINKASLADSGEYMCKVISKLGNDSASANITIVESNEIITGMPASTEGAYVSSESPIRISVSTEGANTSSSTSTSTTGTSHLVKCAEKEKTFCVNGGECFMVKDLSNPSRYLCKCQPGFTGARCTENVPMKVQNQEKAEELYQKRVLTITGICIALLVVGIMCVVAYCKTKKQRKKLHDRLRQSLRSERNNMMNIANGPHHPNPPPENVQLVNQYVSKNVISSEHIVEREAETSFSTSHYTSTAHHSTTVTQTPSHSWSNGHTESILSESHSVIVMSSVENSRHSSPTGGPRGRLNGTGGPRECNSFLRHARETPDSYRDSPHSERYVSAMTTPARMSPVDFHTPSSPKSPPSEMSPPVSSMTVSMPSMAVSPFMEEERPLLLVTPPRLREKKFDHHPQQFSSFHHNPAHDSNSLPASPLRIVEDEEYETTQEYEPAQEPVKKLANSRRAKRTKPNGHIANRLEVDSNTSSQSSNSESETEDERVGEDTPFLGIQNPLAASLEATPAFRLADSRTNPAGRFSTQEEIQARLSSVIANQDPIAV

## NC(=O)NCC#Cc1ccc2c(c1)[C@]1(C(=O)N2)[C@H](c2ccccc2OCCO)N2[C@H](c3ccccc3)[C@H](c3ccccc3)OC(=O)[C@H]2[C@@H]1C(=O)N1CCN(c2ncccn2)CC1
[1]
  composite z-score: 0.533
[2]
  composite z-score: 0.195
[3]
  composite z-score: -0.0145
[4]
  composite z-score: 0.499
[5]
  composite z-score: 0.583
[6]
  composite z-score: 1.19
[7]
  composite z-score: 1.07
[8]
  z-score: -0.112 (inactive)
[9]
  composite z-score: 0.315
[10]
  composite z-score: -0.0994

## COc1cccc([C@H]2N[C@H](C(=O)O)CC[C@@H]2C)c1
[1]
  composite z-score: -0.356
[2]
  composite z-score: 0.0291
[3]
  composite z-score: -0.0885
[4]
  composite z-score: -0.42
[5]
  composite z-score: 0.238
[6]
  composite z-score: -0.0739
[7]
  composite z-score: -0.212
[8]
  z-score: -0.0831 (inactive)
[9]
  composite z-score: 0.425
[10]
  composite z-score: -0.127

## COC(=O)Cn1c(C(=O)N2CCCC2)cc2c1C[C@H]1CN(C(=O)c3ccccc3)[C@@](Cc3ccc(OC)cc3)(C(=O)OC)[C@@H]21
[1]
  composite z-score: 0.666
[2]
  composite z-score: -0.157
[3]
  composite z-score: 0.236
[4]
  composite z-score: 0.495
[5]
  composite z-score: 1.68
[6]
  composite z-score: 1.8
[7]
  composite z-score: 1.27
[8]
  z-score: 0.0502 (inactive)
[9]
  composite z-score: 1.7
[10]
  composite z-score: 0.151

## CC1=C([C@H](O)CCc2ccccc2)[C@H](CO)[C@@H]2C(=O)N(Cc3ccccc3)C(=O)[C@@H]2C1
[1]
  composite z-score: -0.183
[2]
  composite z-score: 0.0897
[3]
  composite z-score: 0.0137
[4]
  composite z-score: 0.216
[5]
  composite z-score: 0.585
[6]
  composite z-score: 0.181
[7]
  composite z-score: -0.107
[8]
  z-score: -0.69 (inactive)
[9]
  composite z-score: 0.0747
[10]
  composite z-score: -0.174

## COc1ccc(NN2C(C(O)c3cc(OC)c(OC)c(OC)c3)C=CC3C(=O)N(C4CCCCC4)C(=O)C32)cc1 (stereo not given)
[1]
  composite z-score: 0.833
[2]
  composite z-score: -0.194
[3]
  composite z-score: 0.123
[4]
  composite z-score: 0.767
[5]
  composite z-score: 1.63
[6]
  composite z-score: 1.09
[7]
  composite z-score: 1.07
[8]
  z-score: 1.02 (inactive)
[9]
  composite z-score: 1.51
[10]
  composite z-score: 0.0734

## CN(C)CCCC[C@@H]1NC(=O)[C@@H]2C[C@H](C(=O)O)[C@H](c3ccc(O)cc3)N2C1=O
[1]
  composite z-score: 0.491
[2]
  composite z-score: 0.738
[3]
  composite z-score: -0.128
[4]
  composite z-score: 0.217
[5]
  composite z-score: -0.0401
[6]
  composite z-score: 0.237
[7]
  composite z-score: 1.28
[8]
  z-score: 1.7 (inactive)
[9]
  composite z-score: 0.212
[10]
  composite z-score: -0.279

## CC(C)=C1C(=O)C(c2ccccc2)=C2CN3C(=O)N(CCc4ccccc4)C(=O)[C@]3(Cc3ccccc3)[C@H]21
[1]
  composite z-score: 0.5
[2]
  composite z-score: -0.463
[3]
  composite z-score: -0.0612
[4]
  composite z-score: 0.103
[5]
  composite z-score: -0.272
[6]
  composite z-score: 0.0953
[7]
  composite z-score: -0.318
[8]
  z-score: 0.438 (inactive)
[9]
  composite z-score: 0.0891
[10]
  composite z-score: -0.112

## C[N+](C)(C)CCCCNC(=O)[C@@H]1C[C@@H]2C(=O)N3CCC[C@H]3C(=O)N2[C@@H]1c1cccc(OCCO)c1
[1]
  composite z-score: -0.215
[2]
  composite z-score: 1.3
[3]
  composite z-score: -0.148
[4]
  composite z-score: 0.712
[5]
  composite z-score: -0.145
[6]
  composite z-score: 0.837
[7]
  composite z-score: 1.03
[8]
  z-score: 1.19 (inactive)
[9]
  composite z-score: 0.209
[10]
  composite z-score: 0.171

## C[C@H]1COC(=O)[C@H](Cc2ccccc2)NC(=O)[C@@H](C)COC(=O)[C@H](Cc2ccccc2)NC1=O
[1]
  composite z-score: -0.275
[2]
  composite z-score: 0.381
[3]
  composite z-score: -0.136
[4]
  composite z-score: 0.718
[5]
  composite z-score: 0.694
[6]
  composite z-score: 0.815
[7]
  composite z-score: 1.11
[8]
  z-score: -1.06 (inactive)
[9]
  composite z-score: 0.0531
[10]
  composite z-score: -0.0994

## CO[C@H]1COC(=O)[C@H](CCSC)NC(=O)CC=C[C@@H](C)COC(=O)[C@@H](OCc2ccccc2)C=C[C@@H]1C
[1]
  composite z-score: -0.929
[2]
  composite z-score: 2.45
[3]
  composite z-score: -0.294
[4]
  composite z-score: -0.226
[5]
  composite z-score: -0.206
[6]
  composite z-score: -0.37
[7]
  composite z-score: 0.782
[8]
  z-score: -0.592 (inactive)
[9]
  composite z-score: -0.327
[10]
  composite z-score: -0.0047

## O=C1OCCC/C=C\[C@H]2OC34C=CCN(CCN5CCOCC5)C(=O)[C@H]3N(CCCCCO)C(=O)[C@@H]4C12 (stereo not given in full)
[1]
  composite z-score: -0.0623
[2]
  composite z-score: -0.658
[3]
  composite z-score: -0.174
[4]
  composite z-score: -0.156
[5]
  composite z-score: -0.822
[6]
  composite z-score: -0.179
[7]
  composite z-score: 0.65
[8]
  z-score: 1.48 (inactive)
[9]
  composite z-score: -0.676
[10]
  composite z-score: -0.226

## C=C(COC)/C(=C/C[C@H](OC(C)=O)c1ccc(OCCO)cc1)c1cnc2ccccc2c1
[1]
  composite z-score: 0.0732
[2]
  composite z-score: 0.0548
[3]
  composite z-score: 0.0001
[4]
  composite z-score: 0.765
[5]
  composite z-score: 1.41
[6]
  composite z-score: -0.0967
[7]
  composite z-score: 0.99
[8]
  z-score: 0.345 (inactive)
[9]
  composite z-score: 0.372
[10]
  composite z-score: 0.176

## CN1C(=O)C2C=CC(C(O)C3CC=CCC3)N(Nc3ccccc3)C2C1=O (stereo not given)
[1]
  composite z-score: 0.0125
[2]
  composite z-score: 1.54
[3]
  composite z-score: 0.0631
[4]
  composite z-score: 0.752
[5]
  composite z-score: 1.62
[6]
  composite z-score: 1.85
[7]
  composite z-score: 1.29
[8]
  z-score: 0.294 (inactive)
[9]
  composite z-score: 0.733
[10]
  composite z-score: 0.382

## O=C(CS)NCCCCCCNC(=O)[C@@H]1C[C@@H]2C(=O)N[C@@H](Cc3ccccc3)C(=O)N2[C@@H]1c1ccc(O)cc1
[1]
  composite z-score: 0.0737
[2]
  composite z-score: 1.09
[3]
  composite z-score: -0.083
[4]
  composite z-score: 0.922
[5]
  composite z-score: 0.412
[6]
  composite z-score: 1.23
[7]
  composite z-score: 1.41
[8]
  z-score: 1.21 (inactive)
[9]
  composite z-score: 0.245
[10]
  composite z-score: 0.0373
